Drawing on ChEMBL document CHEMBL5606458, “ASAP - ZIKV NS2B-NS3 protease fluorescence single point” (2024), this text covers inhibition for 26 compounds.

About 160 (5.9%) of roughly 2,700 compounds showed an effect of 50% or more. The entries come from a sample that favours strong results as a whole.

In the assay the target is Nonstructural protein 3 (Zika virus) (UniProt A0A024AXB9).
The mark [1] stands for this setting: PRVABC59, Concentration 198.0 uM, Number of replicates 2.0, Standard deviation 0.06482927085509294 %.

Nonstructural protein 3 (Zika virus), sequence (A0A024AXB9 as listed by the source): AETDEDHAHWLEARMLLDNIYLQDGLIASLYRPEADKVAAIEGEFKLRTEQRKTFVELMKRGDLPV

In general, inhibition refers to the drop in the measured response relative to a control, in per cent. In the case of `CCC1CCN(Cc2c[nH]c3ccccc23)CC1`, the inhibition runs as follows: (PRVABC59, Concentration 49.5 uM, Number of replicates 2.0, Standard deviation 2.1085872748623196 %) 21.4%; (PRVABC59, Concentration 99.01 uM, Number of replicates 2.0, Standard deviation 0.9763502903682051 %) 37.3%; (PRVABC59, Concentration 198.0 uM, Number of replicates 2.0, Standard deviation 0.045944785323907715 %) 55.2%.
As to `OCc1cc(C2CCN(Cc3c[nH]c4ccccc34)CC2)no1`, the inhibition runs as follows: (PRVABC59, Concentration 49.5 uM, Number of replicates 2.0, Standard deviation 0.29821086957580095 %) 48.5%; (PRVABC59, Concentration 99.01 uM, Number of replicates 2.0, Standard deviation 0.4460202044782944 %) 64.3%; (PRVABC59, Concentration 198.0 uM, Number of replicates 2.0, Standard deviation 0.7494127761974186 %) 75.2%.
Consider `c1ccc(C2CCN(Cc3c[nH]c4ccccc34)CC2)nc1`, for which the inhibition worked out at 59.8% (PRVABC59, Concentration 49.5 uM, Number of replicates 2.0, Standard deviation 1.1072658196883798 %); 75.2% (PRVABC59, Concentration 99.01 uM, Number of replicates 2.0, Standard deviation 0.7753455634987777 %); 86% (PRVABC59, Concentration 198.0 uM, Number of replicates 2.0, Standard deviation 0.5497459588871212 %).
`O=C1NCc2ccccc2C12CCNCC2`: the inhibition came to 0.782% (PRVABC59, Concentration 49.5 uM, Number of replicates 2.0, Standard deviation 1.3304043012280913 %); 2.65% (PRVABC59, Concentration 99.01 uM, Number of replicates 2.0, Standard deviation 0.8986974193851874 %); 2.34% (PRVABC59, Concentration 198.0 uM, Number of replicates 2.0, Standard deviation 5.074631109254522 %).
Turning to `CCn1ccnc(N2CC[C@H](C(C)(C)C)C2)c1=O`, the inhibition (PRVABC59, Concentration 49.5 uM, Number of replicates 2.0, Standard deviation 2.222905543826298 %) is 4.07%; the inhibition (PRVABC59, Concentration 99.01 uM, Number of replicates 2.0, Standard deviation 1.7617429882024038 %) turned out to be 10.1%; the inhibition (PRVABC59, Concentration 198.0 uM, Number of replicates 2.0, Standard deviation 1.0233659428190776 %) came to 20.1%.
Consider `COC[C@@H](C)CN1CC[C@H](c2c[nH]c3ccccc23)C1`, for which the inhibition is, setting by setting: (PRVABC59, Concentration 49.5 uM, Number of replicates 2.0, Standard deviation 1.4380791310486918 %) 4.02%; (PRVABC59, Concentration 99.01 uM, Number of replicates 2.0, Standard deviation 1.4278249713933853 %) 8.28%; (PRVABC59, Concentration 198.0 uM, Number of replicates 2.0, Standard deviation 1.555996909462895 %) 14.7%.
For the compound `c1ccc2c(CN3CCC(c4cnco4)CC3)c[nH]c2c1`, the inhibition reads like this: (PRVABC59, Concentration 49.5 uM, Number of replicates 2.0, Standard deviation 0.1050178081967768 %) 41.5%; (PRVABC59, Concentration 99.01 uM, Number of replicates 2.0, Standard deviation 0.24613759530362114 %) 59.4%; (PRVABC59, Concentration 198.0 uM, Number of replicates 2.0, Standard deviation 0.2970051325336013 %) 74.9%.
For `COc1cccc(C2CCN(Cc3c[nH]c4ccccc34)CC2)c1`, the inhibition is, setting by setting: (PRVABC59, Concentration 49.5 uM, Number of replicates 2.0, Standard deviation 0.042125269324456455 %) 39.6%; (PRVABC59, Concentration 99.01 uM, Number of replicates 2.0, Standard deviation 0.10921765735719036 %) 56.3%; (PRVABC59, Concentration 198.0 uM, Number of replicates 2.0, Standard deviation 0.2075162463769664 %) 67.5%.
As for `c1cnc(C2CCN(Cc3c[nH]c4ccccc34)CC2)nc1`, the inhibition reads like this: (PRVABC59, Concentration 49.5 uM, Number of replicates 2.0, Standard deviation 0.6038611636759568 %) 44.9%; (PRVABC59, Concentration 99.01 uM, Number of replicates 2.0, Standard deviation 0.27239407040154384 %) 62.7%; (PRVABC59, Concentration 198.0 uM, Number of replicates 2.0, Standard deviation 0.2641885847586549 %) 77.4%.
On to `c1ccc2c(CN3CCC(c4ccn[nH]4)CC3)c[nH]c2c1`, for which the inhibition was determined as 41.5% (PRVABC59, Concentration 49.5 uM, Number of replicates 2.0, Standard deviation 1.3620998271263447 %); 58.4% (PRVABC59, Concentration 99.01 uM, Number of replicates 2.0, Standard deviation 0.5632518321987402 %); 73.5% (PRVABC59, Concentration 198.0 uM, Number of replicates 2.0, Standard deviation 0.6599886276000965 %).
Take `CCc1cc(C)nc(C2CCN(Cc3c[nH]c4ccccc34)CC2)n1`: the inhibition amounted to 41.8% (PRVABC59, Concentration 49.5 uM, Number of replicates 2.0, Standard deviation 0.9221110052573533 %); 59.5% (PRVABC59, Concentration 99.01 uM, Number of replicates 2.0, Standard deviation 1.5508934318704077 %); 75.2% (PRVABC59, Concentration 198.0 uM, Number of replicates 2.0, Standard deviation 1.118702788500296 %).
As to `OC1(c2ccccc2)CCN(Cc2c[nH]c3ccccc23)CC1`, the inhibition was 13% (PRVABC59, Concentration 49.5 uM, Number of replicates 2.0, Standard deviation 0.6104232594017089 %); 22.8% (PRVABC59, Concentration 99.01 uM, Number of replicates 2.0, Standard deviation 0.9927585642556782 %); 34.8% (PRVABC59, Concentration 198.0 uM, Number of replicates 2.0, Standard deviation 2.2070409642846154 %).
Turning to `Cn1nccc1C1CCN(Cc2c[nH]c3ccccc23)CC1`, the inhibition reads like this: (PRVABC59, Concentration 49.5 uM, Number of replicates 2.0, Standard deviation 1.4229504354820093 %) 24.6%; (PRVABC59, Concentration 99.01 uM, Number of replicates 2.0, Standard deviation 1.2388422115932054 %) 38.2%; (PRVABC59, Concentration 198.0 uM, Number of replicates 2.0, Standard deviation 1.0765748217775348 %) 55.9%.
In the case of `c1ccc(COC2CCN(Cc3c[nH]c4ccccc34)CC2)cc1`, the inhibition by setting is: (PRVABC59, Concentration 49.5 uM, Number of replicates 2.0, Standard deviation 2.313702836748105 %) 23.5%; (PRVABC59, Concentration 99.01 uM, Number of replicates 2.0, Standard deviation 1.2274106375778986 %) 39.6%; (PRVABC59, Concentration 198.0 uM, Number of replicates 2.0, Standard deviation 0.262548566589399 %) 58.3%.
As for `N#CC1(c2ccccc2)CCN(Cc2c[nH]c3ccccc23)CC1`, the inhibition (PRVABC59, Concentration 49.5 uM, Number of replicates 2.0, Standard deviation 0.4200874171769353 %) is 32%; the inhibition (PRVABC59, Concentration 99.01 uM, Number of replicates 2.0, Standard deviation 0.32673315924966934 %) came to 34.4%; the inhibition under setting [1] was 32.8%.
`c1cncc(C2CCN(Cc3c[nH]c4ccccc34)CC2)c1`: the inhibition reads like this: (PRVABC59, Concentration 49.5 uM, Number of replicates 2.0, Standard deviation 0.34229175267116285 %) 61.9%; (PRVABC59, Concentration 99.01 uM, Number of replicates 2.0, Standard deviation 0.300803069346615 %) 77.1%; under setting [1], 87.7%.
With `c1cc(C2CCN(Cc3c[nH]c4ccccc34)CC2)c2ccncc2c1`, the inhibition by setting is: (PRVABC59, Concentration 49.5 uM, Number of replicates 2.0, Standard deviation 0.9049501572428696 %) 65.6%; (PRVABC59, Concentration 99.01 uM, Number of replicates 2.0, Standard deviation 0.6350269036884285 %) 80.3%; (PRVABC59, Concentration 198.0 uM, Number of replicates 2.0, Standard deviation 0.1685064720944352 %) 90%.
Consider `c1ccc2c(CN3CCC(c4cscn4)CC3)c[nH]c2c1`, for which the inhibition was 65.8% (PRVABC59, Concentration 49.5 uM, Number of replicates 2.0, Standard deviation 0.07712401232790286 %); 79.9% (PRVABC59, Concentration 99.01 uM, Number of replicates 2.0, Standard deviation 0.031176529605690447 %); 89.2% (PRVABC59, Concentration 198.0 uM, Number of replicates 2.0, Standard deviation 0.07383858119278165 %).
On to `FC(F)(F)c1ccccc1C1CCN(Cc2c[nH]c3ccccc23)CC1`, for which the inhibition came to 33% (PRVABC59, Concentration 49.5 uM, Number of replicates 2.0, Standard deviation 0.039004379485921774 %); 38.2% (PRVABC59, Concentration 99.01 uM, Number of replicates 2.0, Standard deviation 0.833177783151486 %); 41.8% (PRVABC59, Concentration 198.0 uM, Number of replicates 2.0, Standard deviation 1.0547312903060968 %).
Take `C#CCn1ccnc(N2CC[C@H](CO)C2)c1=O`: the inhibition (PRVABC59, Concentration 49.5 uM, Number of replicates 2.0, Standard deviation 1.0450300973032534 %) turned out to be 12.1%; the inhibition (PRVABC59, Concentration 99.01 uM, Number of replicates 2.0, Standard deviation 3.6329706761941627 %) came to 19.8%; the inhibition (PRVABC59, Concentration 198.0 uM, Number of replicates 2.0, Standard deviation 1.3173095282768474 %) worked out at 33.5%.
Turning to `CCCC[C@H](NC(=O)OC(C)(C)C)C(=O)N[C@H](C(=O)NCc1ccc(C(N)=O)cc1)c1ccc(OCc2ccccc2)cc1`, the inhibition (PRVABC59, Concentration 49.5 uM, Number of replicates 2.0, Standard deviation 0.2512152790248196 %) is -3.29%; the inhibition (PRVABC59, Concentration 99.01 uM, Number of replicates 2.0, Standard deviation 1.1330320426444238 %) is 4.53%; the inhibition (PRVABC59, Concentration 198.0 uM, Number of replicates 2.0, Standard deviation 0.18969183837952716 %) was determined as 69.4%.
With `CCCC[C@@H](NC(=O)OC(C)(C)C)C(=O)N[C@@H](C(=O)NCc1ccc(CN)cc1)c1ccc(OCc2ccccc2)cc1`, the inhibition (PRVABC59, Concentration 49.5 uM, Number of replicates 2.0, Standard deviation 0.1534981479270999 %) amounted to 98.5%; the inhibition (PRVABC59, Concentration 99.01 uM, Number of replicates 2.0, Standard deviation 0.024832248793042588 %) was 99.6%; the inhibition (PRVABC59, Concentration 198.0 uM, Number of replicates 2.0, Standard deviation 0.14898809796164614 %) stood at 99%.
Regarding `CCn1ccnc(N2CC[C@H](c3cccnc3)C2)c1=O`, the inhibition reads like this: (PRVABC59, Concentration 49.5 uM, Number of replicates 2.0, Standard deviation 0.6295639977718405 %) 11.1%; (PRVABC59, Concentration 99.01 uM, Number of replicates 2.0, Standard deviation 0.9611868657983497 %) 17.2%; (PRVABC59, Concentration 198.0 uM, Number of replicates 2.0, Standard deviation 2.077820749798943 %) 29.9%.
As for `O[C@@H]1CNC[C@H]1c1c[nH]c2ccccc12`, the inhibition (PRVABC59, Concentration 49.5 uM, Number of replicates 2.0, Standard deviation 0.0908773719339778 %) worked out at 4.36%; the inhibition (PRVABC59, Concentration 99.01 uM, Number of replicates 2.0, Standard deviation 0.868383551474818 %) came out at 12%; the inhibition (PRVABC59, Concentration 198.0 uM, Number of replicates 2.0, Standard deviation 1.0703330421004655 %) was 25.3%.
In the case of `CCn1ccnc(N2CC[C@H](C#N)C2)c1=O`, the inhibition (PRVABC59, Concentration 50.0 uM, Number of replicates 1.0) amounted to 9.92%; the inhibition (PRVABC59, Concentration 100.0 uM, Number of replicates 2.0, Standard deviation 3.4431722905816002 %) is 15.4%; the inhibition (PRVABC59, Concentration 200.0 uM, Number of replicates 3.0, Standard deviation 5.353488841443075 %) is 26.6%.
Regarding `CCn1ccnc(N2CC[C@@H](CC#N)C2)c1=O`, the inhibition is, setting by setting: (PRVABC59, Concentration 49.5 uM, Number of replicates 2.0, Standard deviation 4.2825905047110036 %) 7.54%; (PRVABC59, Concentration 99.01 uM, Number of replicates 2.0, Standard deviation 3.0053265516656906 %) 14.9%; (PRVABC59, Concentration 198.0 uM, Number of replicates 2.0, Standard deviation 1.5959318913639373 %) 26%.
